Sampled rows, rich in hits. Any-hit rate of the full collection: about 19%.
Cycloheximide cs – affects cycloheximide protein synthesis inhibition readout, counter-screen; 300,000 compounds, 12% hits; cell reporter, cycloheximide protein synthesis inhibition counterscreen; max response, %; in the data active means max response mostly above about 13%, no sharp cut-off; inactive means mostly below about 14%; further: read at 38.3 µM for the half of the compounds with a filed dose
SARS PLP yeast – blocks SARS-CoV papain-like protease in a yeast assay. S. cerevisiae expressing SARS-CoV PLpro, growth rescue. Potency, µM (highest dose often 32.9 µM), actives largely listed as activators. 330,000 compounds, 0.19% hits; calls by dose curve; further: nearly all actives have a fitted effect of over 55% in size
Pf growth 48h – inhibits P. falciparum growth in the first generation, 48 h; P. falciparum luciferase growth in erythrocytes, 48 h; Potency, µM (doses to about 28.7 µM), usual class: inhibitors; 310,000 compounds, 5.9% hits; AID 504832
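Firefly luciferase activity from engineered P. falciparum reports growth; inhibitors lower the luminescent signal. Cultures contained 2% hematocrit erythrocytes at 0.1% final parasitemia.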
Shiga inhibitor – inhibitors of Shiga toxin in Vero cells. inhibition, % at 38.7 µM. 290,000 compounds, 9.2% hits. Vero cells, Shiga toxin protein synthesis inhibition reporter; in the data active means inhibition mostly above about 28%, no sharp cut-off; inactive means mostly below about 43%
AMA1-RON2 inh – inhibitors of Plasmodium falciparum AMA1-RON2 interaction; AlphaScreen AMA1-biotinylated RON2 peptide binding; Potency, µM (titrated, usually from 58.2 µM), hits mostly inhibitors; 360,000 compounds, 0.2% hits; AID 720542; further: nearly all actives have a fitted effect of over 45% in size
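AMA1 (3D7) with his tag at 25 nM final met compounds first, then biotinylated RON2 peptide at 25 nM; detection used donor plus acceptor beads, 10 µg/mL apiece, read by AlphaScreen after 30 min at room temperature.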
Pf growth 96h – inhibits malaria parasite growth, 96 h; P. falciparum luciferase reporter growth, 96 h; Potency, µM (doses to about 28.7 µM), usual class: inhibitors; 320,000 compounds, 6.9% hits; AID 504834
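Compounds incubated with erythrocytes infected by luciferase-expressing P. falciparum (2% hematocrit, 0.05% parasitemia final) for 96 hours, 37 C in 5% CO2. Growth inhibition scored as decreased luciferase luminescence.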
Hits are given with their value; i = inactive; ? = inconclusive; nt = no result shown; + = active, no number. Unless noted, the call rests on the fitted dose curve; in most records, active means well fitted curve in the direction sought with a large enough effect; inconclusive means small, poorly fitted or top-dose-only effect, or another doubt; inactive means no such curve, though single readings can be large; an effect the other way counts as inactive or inconclusive.

SMILES | Cycloheximide cs | SARS PLP yeast | Pf growth 48h | Shiga inhibitor | AMA1-RON2 inh | Pf growth 96h
COc1ccccc1NC(=O)C(C)OC(=O)C1CCC(C(C)(C)C)CC1 (stereo not drawn) | nt | i | 2.9µM | nt | i | 15µM
CCOC(=O)C1=C(C)NC(C)=C(C(=O)OCC)C1C(=O)OCC(=O)NC(C)c1ccccc1 (stereo not drawn) | nt | i | ? | nt | i | 13µM
O=C(CCc1c[nH]c2ccccc12)N[C@@H](Cc1c[nH]c2ccc(O)cc12)C(=O)O | i | i | 3.7µM | i | i | 4.7µM
O=C(NCc1ccccc1)c1ccc2nc(-c3ccco3)c(-c3ccco3)nc2c1 | i | i | nt | i | i | 11.7µM
CN(C)c1ccc(C2C3CCCc4ccccc4C3=NN2C)cc1 (stereo not drawn) | 58.9 | i | i | 96.5 | i | i
CC(OC(=O)c1cccc(N(C)C)c1)C(=O)N1CCc2ccccc2C1 (stereo not drawn) | nt | i | nt | nt | i | nt
C/C(=N\NC(=O)c1cccc(C)c1O)c1ccc(NC(=O)Cc2ccccc2)cc1 | 39 | i | i | 45 | i | i
O=C1NC(=O)N(c2ccccc2)C(=O)/C1=C/C=C/c1ccco1 | 36.1 | i | i | 57.2 | i | i
CCOC(=O)Cn1nc(-c2ccccc2)nc1-c1ccccc1 | 26.1 | i | i | i | i | nt
Nc1nc2c(nnn2C2CC(O)C(CO)O2)c(=O)[nH]1 (stereo not drawn) | nt | nt | nt | nt | i | nt
COc1ccc(C)cc1NC(=O)C(=O)NNC(=O)COc1ccc(Cl)cc1 | i | i | i | i | i | i
CCOCc1c(C(=O)NCC(c2ccco2)N2CCCC2)oc2ccccc12 (stereo not drawn) | nt | i | nt | nt | i | nt
CS(=O)(=O)N(CC(=O)Nc1ccc(S(=O)(=O)N2CCCC2)cc1)c1ccccc1F | i | ? | i | i | i | ?
CC(=O)c1cc(F)c(N2CCN(C(=O)COc3ccccc3F)CC2)cc1C | i | i | 15µM | i | i | i
Cc1cc(-c2c(C)[nH]n(-c3ccc(Cl)cc3)c2=O)n[nH]1 | 27 | ? | ? | i | i | ?
CC(=O)Nc1ccc(NC(=O)[C@@H](NC(=O)N2C[C@H]3C[C@@H](C2)c2cccc(=O)n2C3)C(C)C)cc1 | i | i | i | i | i | i
Cc1cc(=O)[nH]c(N/N=C/c2ccc(-c3ccc([N+](=O)[O-])cc3)o2)n1 | 11.9 | i | i | i | i | i
O=C(NCc1cccnc1)Nc1ccc(Cl)cc1 | 17.9 | i | i | i | i | ?
O=C(NC(=S)N1CCCc2ccccc21)c1ccccc1 | 24.7 | i | i | 68.7 | i | ?
O=C(NCCCN1CCC(Cc2ccccc2)CC1)c1ccc2nc(N3CCOCC3)sc2c1 | i | i | 10.4µM | i | i | ?
COC(=O)c1cc2cc(Cl)ccc2nc1SC | i | i | i | i | i | i
CC(C)(O)C(=O)NNC(=S)Nc1ccc(F)c(Cl)c1 | i | i | i | i | i | i
CNC(=S)N1N=C(c2ccc(C)cc2)CC1c1ccc(Br)cc1 (stereo not drawn) | i | i | nt | i | i | ?
COc1ccc(N2CCN(C3CCCN(C(=O)c4cccc(C)n4)C3)CC2)cc1 (stereo not drawn) | i | i | i | i | i | i
CCN1CCN(c2ccc(S(=O)(=O)N3CCCCC3)cc2NC(=O)/C=C/c2ccc([N+](=O)[O-])cc2)CC1 | nt | i | 2.1µM | nt | i | 1.9µM
SMILES | Cycloheximide cs | SARS PLP yeast | Pf growth 48h | Shiga inhibitor | AMA1-RON2 inh | Pf growth 96h
CC(C)=CCN1CCN(Cc2c[nH]c3ccccc23)CC1CCO (stereo not drawn) | i | i | i | i | i | 2.9µM
O=C(NC1=NCCS1)c1cccc(Br)c1 | nt | nt | nt | nt | i | nt
COc1cc(NC(=O)CSc2ncnc3c2cnn3Cc2ccccc2)cc(OC)c1 | i | i | 12µM | i | ? | nt
O=C(NCCN1CCCC1)C(c1ccccc1)c1ccccc1 | i | i | i | nt | i | i
COC(=O)c1sc(C(C)(C)C)cc1CS(=O)(=O)c1ccccn1 | i | i | ? | i | i | 13.1µM
COc1cc(C#Cc2c(-c3cncn3C)n(C)c3ccc(-c4cc(OC)c(OC)c(OC)c4)cc23)cc(OC)c1 | nt | i | nt | nt | i | nt
COc1c(C)cc(Br)cc1C(=O)Nc1ccc(Cc2ccncc2)cc1 | i | i | ? | i | i | i
O=C(CN1CCN(Cc2ccccc2)CC1)N/N=C/C=C/c1ccccc1[N+](=O)[O-] | i | i | i | i | i | i
O=C(CCN1C(=O)c2ccccc2C1=O)Nc1ccc2c(c1)OCCO2 | 18 | i | i | + | i | nt
COc1ccccc1C(=O)COC(=O)c1ccccc1O | 30.9 | i | i | 95.3 | i | i
CC(=O)OCC1=C(C(=O)O)N2C(=O)[C@@H](NC(=O)CSc3ccncc3)[C@@H]2SC1 | nt | nt | i | nt | nt | ?
CC(Nc1nc(N2CCN(S(C)(=O)=O)CC2)nc2ccccc12)c1ccccc1 (stereo not drawn) | i | i | 7.4µM | i | i | ?

Compound activity: PubChem BioAssay, National Center for Advancing Translational Sciences (NCATS)
